From PubChem BioAssay (EPA / NIEHS) come the findings set out here.

Assay [1] concerns the target Transcription factor E2F1 (Homo sapiens) (UniProt Q01094). As to the kind of experiment: ATG_E2F_CIS: Attagene CIS-FACTORIAL HepG2 Assay for human E2F Transcription Factor 1 (AID 2282935). The conditions noted are these: HepG2 Attagene cis-reporter, E2F reporter RNA transcripts; actives raise or lower the signal. In short, it runs like this: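 First, HepG2 cells were transfected with reporter transcription units. Next, they were dosed for 24 h. Then RNA was isolated, converted to cDNA, PCR-amplified, FAM-labeled, HpaI-digested and analyzed by capillary electrophoresis.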

Assay [2] in a line: ATG_M_61_CIS: Attagene CIS-FACTORIAL HepG2 Assay for M61 Transcription Factor (Internal Marker) (AID 2282937). The conditions noted are these: HepG2 Attagene CIS-FACTORIAL M61 internal marker reporter; actives raise or lower the signal. In short, it runs like this: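 HepG2 cells transiently transfected with multiplexed cis-promoter reporter units reporting endogenous transcription factor activity, measured 24 h after dosing. Reporter mRNA quantified by RT-PCR and capillary electrophoresis; bidirectional fit against DMSO baseline.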

A short description of assay [3]: ATG_EGR_CIS: Attagene CIS-FACTORIAL HepG2 Assay for human Early Growth Response 1 (EGR1) (AID 2282938). The conditions noted are these: HepG2 Attagene CIS-FACTORIAL EGR reporter mRNA; actives raise or lower the signal. In short, it runs like this: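 HepG2 cells transiently transfected with cis-element-driven multiplexed reporter units, dosed for 24 h. EGR1-element reporter mRNA quantified by RT-PCR, 6-FAM labelling, HpaI digestion and capillary electrophoresis; bidirectional fit versus DMSO.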

A short description of assay [4]: ATG_M_19_CIS: Attagene CIS-FACTORIAL HepG2 Assay for M19 Transcription Factor (Internal Marker) (AID 2282939). The conditions noted are these: HepG2 Attagene CIS-FACTORIAL M19 internal marker reporter; actives raise or lower the signal. In short, it runs like this: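 Signals come from fluorescence of labelled reporter-specific PCR fragments resolved by capillary electrophoresis, following 24 h treatment of HepG2 cells transfected with cis-promoter reporter units; activity was fitted in both directions relative to DMSO.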

Assay [5] is described as follows: ATG_ERE_CIS: Attagene CIS-FACTORIAL HepG2 Assay for Estrogen Response Element (ERE) (AID 2282940). The following applies: HepG2 ERE cis-reporter, Attagene RNA transcript; actives raise or lower the signal. In short, it runs like this:
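Fluorescence of capillary-separated, FAM-labelled reporter cDNA fragments indicates reporter mRNA levels in HepG2 cells exposed to chemicals for 24 h. Transient transfection with cis-regulated units; data fitted in both directions against DMSO.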

Assay [6] in a line: ATG_Ets_CIS: Attagene CIS-FACTORIAL HepG2 Assay for human Erythroblast Transformation Specific (ETS) (AID 2282941). The following applies: HepG2 ETS cis-reporter transcription, actives raise or lower the signal. In short, it runs like this:
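RT-PCR/capillary electrophoresis fluorescence read-out of reporter mRNA; HepG2 transient multi-reporter transfection; 24 h compound exposure; gain or loss of signal fitted bidirectionally relative to DMSO.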

The target of assay [7] is Hepatocyte nuclear factor 3-beta (Homo sapiens) (UniProt Q9Y261). The experiment in a line: ATG_FoxA2_CIS: Attagene CIS-FACTORIAL HepG2 Assay for human Forkhead box A2 (FOXA2) (AID 2282942). The following applies: HepG2 cis-reporter transcription factor activity, 24 h; actives raise or lower the signal. In short, it runs like this:
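HepG2 transiently transfected with a multiplexed cis-promoter reporter library read endogenous FOXA2 activity. After 24 h compound exposure, reporter mRNA was quantified by RT-PCR, HpaI digestion and capillary electrophoresis. Bidirectional fit against DMSO.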

Assay [8] can be described thus: ATG_FoxO_CIS: Attagene CIS-FACTORIAL HepG2 Assay for human Forkhead box O (FoxO) (AID 2282943). The following applies: HepG2 Attagene cis-reporter, FoxO element, mRNA; actives raise or lower the signal. In short, it runs like this: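 Values reflect reporter mRNA induction or loss in HepG2 cells 24 h post-dosing, fitted bidirectionally with DMSO as negative control and baseline. Detection used RT-PCR and fluorescence capillary electrophoresis.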

Assay [9] in a line: ATG_GATA_CIS: Attagene CIS-FACTORIAL HepG2 Assay for human GATA Binding Protein (AID 2282944). The following applies: HepG2 GATA cis-element reporter, Attagene multiplex mRNA; actives raise or lower the signal. In short, it runs like this: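 After transfecting HepG2 cells with multiple cis-regulated reporter units, chemicals are dosed for 24 h; isolated RNA undergoes RT-PCR and fluorescent labeling before capillary electrophoresis, with activity expressed against DMSO.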

Assay [10] is described as follows: ATG_E_Box_CIS: Attagene CIS-FACTORIAL HepG2 Assay for human Enhancer Box (E-box) (AID 2282936). The following applies: HepG2 E-box cis-reporter transcription, actives raise or lower the signal. In short, it runs like this:
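Endogenous transcription factor activity was sensed in human HepG2 liver cells through transfected cis-promoter reporter units. After 24 h of dosing, total RNA was reverse-transcribed and reporter cDNA resolved by capillary electrophoresis.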

The source made the active and inactive calls. How the source made its calls: active means hit-call score of the fitted dose curve at least 0.9, where 1 is the maximum; inactive means score below 0.9.

Transcription factor E2F1 (Homo sapiens), sequence (Q01094 whole entry, looked up): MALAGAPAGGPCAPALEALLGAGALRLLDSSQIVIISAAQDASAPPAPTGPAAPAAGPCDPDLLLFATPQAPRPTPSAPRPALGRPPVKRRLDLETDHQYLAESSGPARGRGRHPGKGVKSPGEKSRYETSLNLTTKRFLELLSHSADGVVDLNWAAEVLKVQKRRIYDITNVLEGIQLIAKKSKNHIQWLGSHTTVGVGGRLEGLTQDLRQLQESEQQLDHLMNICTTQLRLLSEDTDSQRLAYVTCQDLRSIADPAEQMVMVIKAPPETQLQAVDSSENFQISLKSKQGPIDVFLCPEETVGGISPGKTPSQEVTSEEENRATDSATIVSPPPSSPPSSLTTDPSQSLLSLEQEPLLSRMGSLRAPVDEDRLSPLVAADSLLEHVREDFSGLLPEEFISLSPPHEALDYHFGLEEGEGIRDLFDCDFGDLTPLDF
Hepatocyte nuclear factor 3-beta (Homo sapiens), sequence (Q9Y261 whole entry, looked up): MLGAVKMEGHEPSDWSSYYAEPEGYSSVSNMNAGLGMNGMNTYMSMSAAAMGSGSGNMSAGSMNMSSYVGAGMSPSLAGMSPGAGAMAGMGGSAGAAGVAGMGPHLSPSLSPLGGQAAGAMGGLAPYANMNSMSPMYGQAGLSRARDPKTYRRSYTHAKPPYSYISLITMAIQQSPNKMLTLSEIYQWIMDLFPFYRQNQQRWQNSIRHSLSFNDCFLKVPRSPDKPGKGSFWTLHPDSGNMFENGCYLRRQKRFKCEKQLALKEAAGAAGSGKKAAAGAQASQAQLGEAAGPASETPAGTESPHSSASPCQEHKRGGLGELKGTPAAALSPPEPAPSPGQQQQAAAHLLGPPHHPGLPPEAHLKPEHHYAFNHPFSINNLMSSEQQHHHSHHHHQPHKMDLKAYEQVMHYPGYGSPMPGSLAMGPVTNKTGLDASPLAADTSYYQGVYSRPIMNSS

In the case of `[Cu+]`, the outcome in assay [1], in assay [2], in assay [3], in assay [4], in [5] and in assay [6] was inactive. The outcome in [7], in assay [8] and in assay [9] was inactive.

On to `CC(=O)Nc1cc(S(=O)(=O)O)cc2cc(S(=O)(=O)O)c(N=Nc3ccccc3)c(O)c12`, for which the result in [10], in assay [2], in [3], in [4], in assay [5] and in assay [6] was inactive. For the same compound, the call in [7] and in assay [8] was inactive.

In the case of `CCOc1ccc(NC(C)=O)cc1`, the outcome in assay [10], in assay [2], in assay [3], in assay [4], in assay [5] and in assay [6] was inactive. The result in [7] and in assay [8] was inactive.

For orientation: AC50 means the concentration at which the activity in the assay is half-maximal. For `Cc1cc(O)c2c(c1)C(=O)c1cc(O)cc(O)c1C2=O`, the outcome in assay [1], in assay [2], in assay [3] and in assay [4] was inactive. Moreover, the AC50 in assay [5] is 0.602 µM (active); in assay [6], 19.3 µM (active); in assay [8], 26.2 µM (active).

On to `COc1ccc2[nH]cc(CCNC(C)=O)c2c1`, for which the outcome in [10], in assay [2], in assay [3], in assay [4], in assay [5] and in assay [6] was inactive. Moreover, the compound was called inactive in [7], in [8] and in assay [9].

For `CC1COC(=O)O1` (stereo not drawn), the compound was classed as inactive in assay [1], in [2], in assay [3], in [4], in assay [5] and in [6]. Besides, the compound was classed as inactive in assay [8] and in [9].

`CCOC(=O)C(=O)OCC`: the compound was classed as inactive in assay [1], in [2], in assay [3], in assay [4], in assay [5] and in assay [6]. Also, the compound was called inactive in assay [8] and in assay [9].

On to `CC/C=C\CCCCO`, for which the call in [1], in assay [2], in [3], in [4], in assay [5] and in assay [6] was inactive. Also, the compound was classed as inactive in assay [7], in [8] and in assay [9].

`CC(=O)OC(C)(C)C`: the call in assay [1], in assay [2], in [3], in assay [4], in [5] and in assay [6] was inactive. Moreover, the call in assay [7], in [8] and in [9] was inactive.

Take `CCCCCCCCOC(C)=O`: the result in [1], in [2], in [3], in assay [5], in [6] and in assay [7] was inactive. Moreover, the outcome in assay [8] and in [9] was inactive.

As to `CCC(=O)OCC=Cc1ccccc1`, the outcome in assay [10], in [2], in [3], in assay [4], in [5] and in assay [6] was inactive. Also, the outcome in assay [7] and in assay [8] was inactive.

As to `CC(CO)(CO)[N+](=O)[O-]`, the compound was classed as inactive in assay [1], in [2], in assay [3], in assay [4], in assay [6] and in assay [7]. For the same compound, the call in assay [8] and in [9] was inactive.

As for `CCCCCCOc1ccc(O)cc1`, the outcome in [1], in [2], in assay [3], in [4], in assay [6] and in [7] was inactive. In addition, the result in assay [8] and in assay [9] was inactive. For the same compound, the AC50 in [5] is 2.79 µM (active).

Regarding `c1ccc(Sc2ccccc2)cc1`, the call in assay [1], in [2], in [3], in assay [4], in [7] and in assay [8] was inactive. In addition, the call in assay [9] was inactive. In [5], the AC50 is 63.5 µM (active).

`CCC(=O)OC/C=C(\C)CCC=C(C)C`: the result in assay [1], in assay [2], in [3], in [4], in assay [5] and in assay [7] was inactive. Moreover, the outcome in assay [8] and in assay [9] was inactive.

For the compound `O=S1(=O)CC=CC1`, the call in [1], in [2], in [3], in [4], in [5] and in assay [6] was inactive. The compound was classed as inactive in assay [8] and in [9].

On to `O=C(C=Cc1ccccc1)OCCCc1ccccc1`, for which the call in [1], in assay [2], in [3], in assay [4], in assay [6] and in assay [7] was inactive. Besides, the call in assay [8] and in assay [9] was inactive. Further, the AC50 in [5] was 29.7 µM (active).

Consider `[O-]/[N+](=N\O)c1ccccc1`, for which the compound was called inactive in assay [1], in assay [2], in assay [3], in assay [4], in assay [6] and in assay [7]. The outcome in assay [8] and in assay [9] was inactive. In addition, the AC50 in [5] is 27.7 µM (active).

As for `O=C(O)c1ccco1`, the outcome in assay [1], in assay [2], in assay [3], in [4], in assay [5] and in assay [6] was inactive. In addition, the compound was classed as inactive in assay [7], in [8] and in [9].

As to `C=C(C)C(=O)OCCC(C)OC(=O)C(=C)C` (stereo not drawn), the result in assay [1], in assay [2], in [3], in [4], in assay [5] and in assay [6] was inactive. The compound was classed as inactive in assay [7], in [8] and in assay [9].
